# The whole screen tested about 2,000 compounds, of which about 110 (5.5%) showed an effect of 50% or more. Only a selection was taken, and strong results are over-represented in it overall.
# Target: Genome polyprotein (dengue virus type 2) (UniProt P29990)
# [1] = Thailand/16681/1984, Concentration 25.0 uM, Number of replicates 1.0
smiles,measurement,setting,value
CNC(=O)c1cc(Cl)ncc1NS(=O)(=O)c1ccc(Oc2ccccc2Cl)cc1,inhibition,"Thailand/16681/1984, Concentration 49.5 uM, Number of replicates 2.0, Standard deviation 0.003826975991637689 %",-0.629%
same,inhibition,"Thailand/16681/1984, Concentration 99.01 uM, Number of replicates 2.0, Standard deviation 0.08610681229787821 %",-0.288%
same,inhibition,"Thailand/16681/1984, Concentration 198.0 uM, Number of replicates 2.0, Standard deviation 0.5032468582115982 %",12.6%
CNC(=O)c1cc(Cl)ccc1NS(=O)(=O)c1ccc(C(=O)N2CCOCC2)cc1,inhibition,"Thailand/16681/1984, Concentration 49.5 uM, Number of replicates 2.0, Standard deviation 0.9242131636205312 %",0.016%
same,inhibition,"Thailand/16681/1984, Concentration 99.01 uM, Number of replicates 2.0, Standard deviation 0.5448647637736805 %",0.743%
same,inhibition,"Thailand/16681/1984, Concentration 198.0 uM, Number of replicates 2.0, Standard deviation 0.08706358790592401 %",3.74%
Cc1cc(CO)c2cccc(NC(=O)CN3CCOCC3)c2n1,inhibition,"Thailand/16681/1984, Concentration 49.95 uM, Number of replicates 2.0, Standard deviation 2.1720644748171827 %",8.27%
same,inhibition,"Thailand/16681/1984, Concentration 99.9 uM, Number of replicates 2.0, Standard deviation 1.8504772771832996 %",15.1%
CS(=O)(=O)N1CCC(C(=O)Nc2nc3c(F)cccc3s2)CC1,inhibition,"Thailand/16681/1984, Concentration 49.5 uM, Number of replicates 2.0, Standard deviation 0.96531236791799 %",0.796%
same,inhibition,"Thailand/16681/1984, Concentration 99.01 uM, Number of replicates 2.0, Standard deviation 0.9471689504241718 %",0.997%
same,inhibition,"Thailand/16681/1984, Concentration 198.0 uM, Number of replicates 2.0, Standard deviation 0.2746253667085591 %",0.83%
NCc1cccc(NC(=O)[C@H]2CCN(C(=O)OCc3ccccc3)C2)c1,inhibition,"Thailand/16681/1984, Concentration 49.5 uM, Number of replicates 2.0, Standard deviation 1.9221944810499825 %",-1.99%
same,inhibition,"Thailand/16681/1984, Concentration 99.01 uM, Number of replicates 2.0, Standard deviation 1.6664051520702452 %",-1.6%
same,inhibition,"Thailand/16681/1984, Concentration 198.0 uM, Number of replicates 2.0, Standard deviation 2.955416090340052 %",-1.98%
O=Cc1ccc(N2CCC(C(=O)N[C@H]3CCOc4ccc(F)cc43)CC2)cc1,inhibition,[1],15.7%
COc1cc(Cc2cnn(-c3ccc(F)cc3)c2)nc(N2CCNCC2)n1,inhibition,"Thailand/16681/1984, Concentration 49.5 uM, Number of replicates 2.0, Standard deviation 0.031215136118926425 %",0.871%
same,inhibition,"Thailand/16681/1984, Concentration 99.01 uM, Number of replicates 2.0, Standard deviation 1.7579341775024742 %",1.83%
same,inhibition,"Thailand/16681/1984, Concentration 198.0 uM, Number of replicates 2.0, Standard deviation 1.6450393762001025 %",5.51%
O=C(O)c1ccn(C2CCN(Cc3c[nH]c4ccccc34)CC2)n1,inhibition,"Thailand/16681/1984, Concentration 49.5 uM, Number of replicates 2.0, Standard deviation 2.1869842063089484 %",-2.55%
same,inhibition,"Thailand/16681/1984, Concentration 99.01 uM, Number of replicates 2.0, Standard deviation 2.684345636447637 %",-2.42%
same,inhibition,"Thailand/16681/1984, Concentration 198.0 uM, Number of replicates 2.0, Standard deviation 2.4976754742252494 %",-2.46%
Cc1cnc(NC(=O)C2CCN(c3ccc(C=O)cc3)CC2)c([N+](=O)[O-])c1,inhibition,[1],14.4%
Cc1cc(CO)c2cccc(Cc3cccc(NC(=O)Cc4c[nH]c5ccccc45)c3)c2n1,inhibition,"Thailand/16681/1984, Concentration 49.95 uM, Number of replicates 2.0, Standard deviation 0.8412168519630298 %",-0.469%
same,inhibition,"Thailand/16681/1984, Concentration 99.9 uM, Number of replicates 2.0, Standard deviation 1.20193607081355 %",3.26%
Cc1cc(CO)c2cccc(Cc3ccccc3NC(=O)C[C@H]3CCCN3)c2n1,inhibition,"Thailand/16681/1984, Concentration 49.95 uM, Number of replicates 2.0, Standard deviation 2.3110961437297597 %",-1.74%
same,inhibition,"Thailand/16681/1984, Concentration 99.9 uM, Number of replicates 1.0",-1.01%
Cc1cnccc1NC(=O)c1cncc(S(C)(=O)=O)c1,inhibition,"Thailand/16681/1984, Concentration 49.5 uM, Number of replicates 2.0, Standard deviation 0.09362930826064811 %",1.61%
same,inhibition,"Thailand/16681/1984, Concentration 99.01 uM, Number of replicates 2.0, Standard deviation 0.10343333957385824 %",2.02%
same,inhibition,"Thailand/16681/1984, Concentration 198.0 uM, Number of replicates 2.0, Standard deviation 0.39657621920361824 %",2.99%
COc1cc(CC(=O)NCc2cccnc2)nc(N2CCNCC2)n1,inhibition,"Thailand/16681/1984, Concentration 49.5 uM, Number of replicates 2.0, Standard deviation 1.473545535483215 %",-5.12%
same,inhibition,"Thailand/16681/1984, Concentration 99.01 uM, Number of replicates 2.0, Standard deviation 1.7989399422367844 %",-4.77%
same,inhibition,"Thailand/16681/1984, Concentration 198.0 uM, Number of replicates 2.0, Standard deviation 1.3802101593440819 %",-3.61%
O=C(NCc1ccccc1)c1cc(O)ccc1NS(=O)(=O)c1ccc(Oc2ccccc2Cl)cc1,inhibition,"Thailand/16681/1984, Concentration 49.5 uM, Number of replicates 2.0, Standard deviation 0.5844803568567073 %",33.5%
same,inhibition,"Thailand/16681/1984, Concentration 99.01 uM, Number of replicates 2.0, Standard deviation 0.18145668135528656 %",55.3%
same,inhibition,"Thailand/16681/1984, Concentration 198.0 uM, Number of replicates 2.0, Standard deviation 0.23302823954279267 %",60.6%
CNC(=O)c1cc(OC)ccc1NS(=O)(=O)c1ccc(Oc2ccccc2Cl)cc1,inhibition,"Thailand/16681/1984, Concentration 49.5 uM, Number of replicates 2.0, Standard deviation 1.018543331825067 %",7.08%
same,inhibition,"Thailand/16681/1984, Concentration 99.01 uM, Number of replicates 2.0, Standard deviation 0.3266212172200244 %",15.5%
same,inhibition,"Thailand/16681/1984, Concentration 198.0 uM, Number of replicates 2.0, Standard deviation 0.9287695329724984 %",21.9%
CNC(=O)c1cc(Cl)cc(C)c1NS(=O)(=O)c1ccc(Oc2ccccc2Cl)cc1,inhibition,"Thailand/16681/1984, Concentration 49.5 uM, Number of replicates 2.0, Standard deviation 1.9936078061389018 %",-4.39%
same,inhibition,"Thailand/16681/1984, Concentration 99.01 uM, Number of replicates 2.0, Standard deviation 1.8430300976388188 %",-5.53%
same,inhibition,"Thailand/16681/1984, Concentration 198.0 uM, Number of replicates 2.0, Standard deviation 2.010624849106266 %",-7.09%
CNC(=O)c1cc(Cl)ccc1NS(=O)(=O)c1ccc(OC)cc1,inhibition,"Thailand/16681/1984, Concentration 49.5 uM, Number of replicates 2.0, Standard deviation 1.598704816821166 %",-9.51%
CNC(=O)c1cnncc1NS(=O)(=O)c1ccc(Oc2ccccc2Cl)cc1,inhibition,"Thailand/16681/1984, Concentration 49.5 uM, Number of replicates 2.0, Standard deviation 2.9688082409176766 %",2.22%
same,inhibition,"Thailand/16681/1984, Concentration 99.01 uM, Number of replicates 2.0, Standard deviation 2.2862743420867915 %",7.71%
same,inhibition,"Thailand/16681/1984, Concentration 198.0 uM, Number of replicates 2.0, Standard deviation 2.701916446857586 %",19.5%
CNC(=O)c1cc(Cl)ccc1NS(=O)(=O)c1ccc(NS(C)(=O)=O)cc1,inhibition,"Thailand/16681/1984, Concentration 49.5 uM, Number of replicates 2.0, Standard deviation 0.6295365180266114 %",1.5%
same,inhibition,"Thailand/16681/1984, Concentration 99.01 uM, Number of replicates 2.0, Standard deviation 0.4200098669756753 %",3.13%
same,inhibition,"Thailand/16681/1984, Concentration 198.0 uM, Number of replicates 2.0, Standard deviation 0.4807630318175827 %",6.02%

# Source: ChEMBL document CHEMBL5606460, “ASAP - DENV-2 NS2B-NS3 protease fluorescence single point” (2024)
